# Laboratory results taken from publication PMC4336329 (PLoS ONE, 2015).
# Screen size: about 310,000 compounds; about 14,000 (4.5%) showed an effect of 50% or more. Effects have a minus sign here. The list comes from a sample in which strong results are over-represented; it also holds similar structures and randomly drawn compounds.
# Target: human ether-à-go-go-related gene (hERG) potassium channel (human, UniProt Q12809)
# Test: primary screen, population patch clamp on CHO cells stably expressing hERG; higher = less effect of the substance
# 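Also: peak tail current of the secondary pulse compared with the same well before compound.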
# Chain of human ether-à-go-go-related gene (hERG) potassium channel (Q12809 whole entry, looked up): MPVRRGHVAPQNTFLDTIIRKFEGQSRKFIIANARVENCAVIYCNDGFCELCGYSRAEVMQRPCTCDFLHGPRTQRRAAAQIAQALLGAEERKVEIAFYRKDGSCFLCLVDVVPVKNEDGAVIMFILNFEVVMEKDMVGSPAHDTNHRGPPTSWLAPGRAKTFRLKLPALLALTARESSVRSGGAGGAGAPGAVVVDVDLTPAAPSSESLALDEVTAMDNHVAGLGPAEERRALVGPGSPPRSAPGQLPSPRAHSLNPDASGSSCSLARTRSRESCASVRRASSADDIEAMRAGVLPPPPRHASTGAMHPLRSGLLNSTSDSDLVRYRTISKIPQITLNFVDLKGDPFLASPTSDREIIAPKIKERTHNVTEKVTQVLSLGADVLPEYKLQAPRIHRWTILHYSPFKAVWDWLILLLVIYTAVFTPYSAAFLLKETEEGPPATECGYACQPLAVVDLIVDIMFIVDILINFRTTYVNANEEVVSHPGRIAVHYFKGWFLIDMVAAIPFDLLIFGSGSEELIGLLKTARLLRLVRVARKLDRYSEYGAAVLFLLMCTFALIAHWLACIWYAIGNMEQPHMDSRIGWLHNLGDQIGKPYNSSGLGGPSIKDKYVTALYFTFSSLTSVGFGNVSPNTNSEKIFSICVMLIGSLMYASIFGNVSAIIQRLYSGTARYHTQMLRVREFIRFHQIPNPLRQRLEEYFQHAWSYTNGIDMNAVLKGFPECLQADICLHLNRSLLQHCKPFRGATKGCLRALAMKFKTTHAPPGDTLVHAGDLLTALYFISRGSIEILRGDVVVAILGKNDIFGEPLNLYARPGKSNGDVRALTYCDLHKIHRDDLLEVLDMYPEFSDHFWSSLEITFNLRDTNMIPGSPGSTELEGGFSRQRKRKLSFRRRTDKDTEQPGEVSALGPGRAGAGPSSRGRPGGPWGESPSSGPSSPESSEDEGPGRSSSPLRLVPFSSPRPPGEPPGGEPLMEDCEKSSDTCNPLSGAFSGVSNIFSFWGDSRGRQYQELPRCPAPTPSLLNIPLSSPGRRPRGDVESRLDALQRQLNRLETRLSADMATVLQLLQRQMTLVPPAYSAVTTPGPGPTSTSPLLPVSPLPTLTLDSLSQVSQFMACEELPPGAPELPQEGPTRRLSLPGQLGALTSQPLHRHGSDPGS
row,Compound,"hERG current change (%, negative = inhibition) at 10uM [%]"
1,COc1cccc(-c2ccc(NC(=O)C3CCCN(Cc4cnc(C)n4C)C3)cc2)c1 (centres unmarked),-74.3
2,CS(=O)c1ccccc1COC(=O)Nc1ccccc1 (centres unmarked),9.76
3,O=C(COc1cc(F)ccc1[N+](=O)[O-])Nc1ccc2c(c1)OCO2,1.25
4,N=c1c(-c2nc3ccccc3[nH]2)cc(C(=O)c2cccs2)nn1-c1ccccc1,-50.2
5,Nc1ccccc1NC1=CC(=O)CC(c2ccco2)C1 (centres unmarked),10.4
6,Cc1cc(Nc2ccc([N+](=O)[O-])cc2)c2ccccc2n1,-20
7,Cc1nonc1NC(=O)CSc1nnc(-c2ccoc2C)n1C,4.89
8,Cc1nc(Nc2ccc(C(=O)O)cc2)sc1-c1ccccc1,-76.5
9,O=C(CN1CCN(Cc2ccc3c(c2)OCO3)CC1)Nc1ccc(F)cc1,-81.7
10,Fc1ccc(-c2nc3ccccn3c2NCc2ccc3c(c2)OCO3)cc1,-24.3
11,COC(=O)c1ccc(COc2ccc(/C=N/NC(N)=S)cc2)o1,-5.9
12,COc1cc2c(cc1OC)C(c1ccc(Br)cc1)N(C(=O)c1ccccc1C(=O)O)CC2 (centres unmarked),9.72
13,O=C(Nc1ccc(CN2CCOCC2)cc1)c1ccc(N2CCCC2)c([N+](=O)[O-])c1,-21.4
14,Cc1cc(N2C(=O)CC(N3CCN(c4ccc(C(=O)c5cccs5)cc4)CC3)C2=O)no1 (centres unmarked),-37.3
15,Fc1ccc(N2N=C(c3cccs3)CC2c2ccccc2)cc1 (centres unmarked),8.89
16,O=C(c1ccccc1)N1CCCC(c2nc3c(nnn3Cc3ccccc3)c(=O)[nH]2)C1 (centres unmarked),-3.63
17,COc1ccc(CC(=O)N2CCc3cc(OC)c(OC)cc3C2O)cc1OC (centres unmarked),8.05
18,C=CCNC(=O)c1cc(-c2cccnc2)nc2ccccc12,-34.7
19,CCn1c(=O)cc(OCC(=O)NCCCN2CC(C)CC(C)C2)c2ccccc21 (centres unmarked),-12.5
20,Cc1ccc(NCN2C(=O)C3CC=CCC3C2=O)cc1 (centres unmarked),2.67
21,COc1ccc(C(=O)NC2CCN(Cc3c(F)cccc3Cl)CC2)cc1OC,-1.46
22,COc1ccc(CNCc2ccncc2)c(OC)c1.Cl,-0.685
23,Nc1nonc1C(=O)NCCNc1ccc([N+](=O)[O-])cc1,-21.9
24,Cc1sc2ncn(CC(=O)N3CCN(c4ccccc4)CC3)c(=O)c2c1S(=O)(=O)N1CCOCC1,-16
25,CCOC(=O)C1CCN(C2CCN(C(=O)c3oc4c(C)c(C)ccc4c3C)CC2)CC1,-69.3
26,COc1ccccc1N1CCN(S(=O)(=O)c2ccc(-n3cnnn3)c(C)c2)CC1,-13.7
27,CC(=O)Nc1cc(C(=O)NCc2ccco2)ccc1Sc1ccc(C)cc1,-17.8

row,Compound,"hERG current change (%, negative = inhibition) at 10uM [%]"
1,COc1cccc(-n2nnc(S(=O)(=O)c3ccc(C)cc3)c2N)c1,10.5
2,O=C(CSc1nnc(-c2ccco2)c(-c2ccco2)n1)Nc1ccccc1,-75.2
3,COc1ccc(NC(=O)C2=CC(c3ccco3)=NS(=O)(=O)N2C)cc1,0.0772
4,Cn1c(COc2ccc(C(=O)O)cc2)nc2ccccc21,14.7
5,CCN1CCCC1CNC(=O)CN1C(=O)COc2ccc(C)cc21 (centres unmarked),-12.4
6,CCOc1cc(CNCCCN2CCOCC2)cc(Cl)c1OCC(=O)NC(C)(C)C.Cl,5.38
7,CC(C)CC(=O)N1CCN(C(=O)c2cccc(F)c2)CC1,0.0457
8,COc1ccc(OCC(=O)N/N=C2\CCCCc3ccccc32)cc1,-12.3
9,COc1cc(NC(=O)COC(=O)Cn2cnc3c2c(=O)n(C)c(=O)n3C)cc(OC)c1,1.05
10,CC(C)Oc1ccc(CN2CCC(n3nccc3NC(=O)CCc3ccccc3)CC2)cc1,-82.3
11,Cc1c(C(=O)C(=O)N2CCN(Cc3ccc4c(c3)OCO4)CC2)c2ccccc2n1C,-8.7
12,COc1ccc2c(c1)c(C(O)CN1CCN(Cc3ccc4c(c3)OCO4)CC1)c(C)n2C (centres unmarked),-11
13,O=C(N/C(=C\c1ccc(Br)cc1)C(=O)N1CCOCC1)c1ccc(Br)o1,-67.1
14,N#Cc1ccc(CSc2nnc3ccccn23)cc1,-0.562
15,O=C(CSc1nnc(-c2cccs2)o1)NCc1ccco1,-0.74
16,Cc1cccc(-c2sc(Nc3ccccc3)n[n+]2-c2ccc(F)cc2)c1.[Cl-],21.7
17,CN(C)CCCOc1ccc(Cl)cc1Br.O=C(O)C(=O)O,-69.3
18,Cc1ccc(C(=O)Nc2ccc3c(c2)OCO3)cc1Cl,19.7
19,CC1CN(CCCOc2ccccc2-c2ccccc2)CC(C)O1.O=C(O)C(=O)O (centres unmarked),-47.2
20,COc1ccc2cc(C(=O)C3CCCN(Cc4cnc(N5CCOCC5)s4)C3)ccc2c1 (centres unmarked),14.6
21,O=C(Nc1nnc(-c2ccccc2Cl)s1)c1ccccc1F,10.9
22,O=C(Nc1ccc(S(=O)(=O)NCc2ccco2)cc1)c1ccc2ccccc2n1,-0.235
23,Cc1sc(NC(=O)c2ccccc2)c(C(c2ccc(Cl)cc2)N2CCN(CCO)CC2)c1C (centres unmarked),-4.47
24,COc1ccc(N2CCN(CC(O)COc3cc(C)cc(C)c3)CC2)cc1.Cl (centres unmarked),-48.8
25,Cc1nc2nc(C)c(CCC(=O)N3CCc4ccccc43)c(C)n2n1,-63.5
26,NC(=O)NC(=O)CSc1nnc(-c2ccco2)n1Cc1ccccc1,5.78
